Source: PubChem
HPGD inh: inhibitors of human 15-hydroxyprostaglandin dehydrogenase (HPGD) | P15428 | purified HPGD, NADH fluorescence kinetic, PGE2 substrate | Potency, µM, for inactives: at the highest dose activity change, negative = inhibition, usual class: inhibitors | hit rate 4.3% among 150,000 | AID 894; active = well fitted inhibition curve with a large enough effect, not every such curve was filed as active; inconclusive = small, poorly fitted or top-dose-only effect, or another doubt; inactive = no such curve, though single readings can be large or run the other way
Target sequence (P15428 whole entry, looked up): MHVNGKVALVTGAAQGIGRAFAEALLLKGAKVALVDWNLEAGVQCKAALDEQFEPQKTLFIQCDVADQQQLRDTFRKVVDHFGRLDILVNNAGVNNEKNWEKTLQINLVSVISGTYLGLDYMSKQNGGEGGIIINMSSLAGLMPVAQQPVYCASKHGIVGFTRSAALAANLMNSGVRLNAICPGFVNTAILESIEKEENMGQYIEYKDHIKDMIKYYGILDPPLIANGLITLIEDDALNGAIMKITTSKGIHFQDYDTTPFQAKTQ
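NADH formation kinetics: reaction with 30 uM PGE2 and 1 mM NAD+ (final), 20 nM enzyme, Tris-HCl pH 8 with Tween 20, after 15 min compound preincubation at room temperature. Fluorescence change, last versus first of five reads.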
NPSR antagonist: neuropeptide S receptor (human) antagonism, cAMP. CHO-NPSR cells, cAMP TR-FRET, antagonist mode. Potency, µM (highest dose often 38.3 µM), for inactives: at the top dose activity change, negative = inhibition, most hits filed as inhibitors. AID 1461. hit rate 1% among 220,000. Q6W5P4; also: nearly all actives have a fitted effect of over 50% in size
Target sequence (Q6W5P4 whole entry, looked up): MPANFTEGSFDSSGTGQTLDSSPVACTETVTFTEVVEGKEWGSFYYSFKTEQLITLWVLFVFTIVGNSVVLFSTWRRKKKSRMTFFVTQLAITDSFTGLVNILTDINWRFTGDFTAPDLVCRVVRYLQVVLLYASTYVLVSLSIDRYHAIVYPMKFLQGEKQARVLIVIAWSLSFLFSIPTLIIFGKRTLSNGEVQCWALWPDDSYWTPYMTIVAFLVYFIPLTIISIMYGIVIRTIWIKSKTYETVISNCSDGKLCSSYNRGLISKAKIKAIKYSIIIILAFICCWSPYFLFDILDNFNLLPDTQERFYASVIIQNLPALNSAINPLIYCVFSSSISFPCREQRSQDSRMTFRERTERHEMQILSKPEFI
Tau fibril ThT: inhibitors of human tau fibril formation, thioflavin T binding. P10636. recombinant tau K18 P301L, heparin-induced fibrillization, ThT fluorescence. Potency, µM (highest dose often 57.4 µM), without a hit: at the highest dose activity, negative = inhibition, hits mostly inhibitors. hit rate 2.1% among 270,000. AID 1460; also: nearly all actives have a fitted effect of over 55% in size
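Using a mix of unlabeled (15 uM) and Alexa 594-labeled (0.24 uM) tau K18 P301L, heparin-triggered fibrillization over 6 hr at 37 C was scored by ThT fluorescence.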
Tau fibril FP: tau fibrillization inhibition (FP); Potency, µM (top dose mostly 57.7 µM), for the others: at the top dose activity, negative = inhibition, most hits filed as inhibitors; K18 P301L tau heparin fibrillization, Alexa594 FP, 6 h; hit rate 0.39% among 280,000; P10636; also: nearly all actives have a fitted effect of over 55% in size
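Read-out: fluorescence polarization of Alexa 594-labeled tau (0.24 uM), 555 nm excitation, 632 nm emission. Mixtures held 15 uM unlabeled K18 P301L, compound and 20 uM heparin, pH 7 acetate buffer, incubated 6 hr at 37 C.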
Tau fluor cs: counter-screen for tau fibril formation inhibitors; tau K18 P301L Alexa594 fluorescence, heparin fibrillization; Potency, µM (series often up to 57.7 µM), for the others: top-dose activity change, negative = decrease; hit rate 0.93% among 280,000; AID 1463; also: nearly all actives have a fitted effect of over 55% in size
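Human tau K18 P301L (15 uM unlabeled, 0.24 uM Alexa 594-labeled) in 100 mM sodium acetate pH 7 with 20 uM heparin, 6 hr at 37 C. ThT 30 uM added, 1 hr ambient; Alexa 594 FP and total fluorescence read at 555/632 nm.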
ALDH1A1 inh: blocks purified human ALDH1A1 activity; P00352; Purified ALDH1A1, NADH fluorescence, propionaldehyde substrate; Potency, µM (titrated, usually from 75.3 µM), for the others: top-dose activity, negative = inhibition, hits mostly inhibitors; hit rate 7.3% among 220,000; AID 1030; active = well fitted inhibition curve with a large enough effect, not every such curve was filed as active; inconclusive = small, poorly fitted or top-dose-only effect, or another doubt; inactive = no such curve, though single readings can be large or run the other way;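 also: plate controls were no enzyme wells and a reference inhibitor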
Starred values were filed as active, the others as inactive; ? = inconclusive; / = not tested or not shown; [ ] = dose if it differs, or a comment. In the library only some 9.5% were active in any assay of this set; here they are far more common. Unless noted, calls follow the shape of the dose curve; as a rule, active = well fitted curve in the direction sought with a large enough effect; inconclusive = small, poorly fitted or top-dose-only effect, or another doubt; inactive = no such curve, though single readings can be large; an effect the other way counts as inactive or inconclusive. Unless noted, % is scaled to controls: 0 for no effect and ±100 for the full control effect; potency is read from the fitted curve at half-maximal effect.

SMILES	HPGD inh	NPSR antagonist	Tau fibril ThT	Tau fibril FP	Tau fluor cs	ALDH1A1 inh
Oc1ccc(/C=N/Nc2ccc3ccccc3c2)c(O)c1	/	-13%	18µM*	?	20µM*[quencher]	?
O=C(O)CCCN1C(=O)/C(=C/c2ccc(-c3nc4ccccc4s3)o2)SC1=S	18µM*	?	1.6µM*	-13%	-28%	?
COc1ccc(N2CCN(C(=O)c3ccc(C)cc3)CC2)c([N+](=O)[O-])c1	-26%	-7%	?	6%	-9%	11µM*
Cc1ccc(S(=O)(=O)CCSc2cccc(C(=O)Nc3ccccc3C(=O)O)c2)cc1	16µM*	-13%	1%	3%	-10%	?
CN(C)c1ccc(Nc2nc3ccccc3n3nnnc23)cc1	/	/	7.9µM*	13%	11µM*[quencher]	/
CC(=O)c1cccc(NC(=O)Nc2sc3nc4n(c(=O)c3c2C)CCC(C)CC4)c1 (centres undefined)	/	/	?	?	11µM*[quencher]	/
CN1/C(=C/C2CC(=O)N(c3cccc4ccccc34)C2=O)C(C)(C)c2ccccc21 (centres undefined)	-13%	-23%[46.1 µM]	?	-2%	-17%	1%
COc1ccc(Nc2nc(C(=O)NCCCN3CCOCC3)cs2)cc1	-13%	-3%[7.67 µM]	-19%	-6%	-18%	4%
COc1ccccc1N1CCN(CCCCN2C(=O)c3ccccc3C2=O)CC1	-25%	-11%[46.1 µM]	1%	4%	1%	13µM*
CCOc1cc(CNc2ncn[nH]2)ccc1OCC(=O)NC(C)(C)C	/	-14%	-9%	?	-8%	6%
O=C(NC1CCCCC1)C1CCCN(c2nnnn2-c2ccccc2)C1 (centres undefined)	-23%	-4%[46.1 µM]	5%	-4%	3%	10µM*
COc1cc(C=NCC2OCCc3ccccc32)cc(OC)c1 (centres undefined)	-2%	23%	-13%	4%	-12%	22µM*
CCCCC1(C)OC(=O)C(=Cc2ccc(-c3ccc(Cl)c(C(=O)O)c3)o2)C(=O)O1 (centres undefined)	/	?	-7%	4%	0%	/
C/C(CC(=O)NCc1ccco1)=N\NC(=O)Cc1ccc(-c2ccccc2)cc1	-9%	19%	4%	6%	1%	-3%
Cc1ccc(C(=O)ONc2ccc(N=NC(=O)c3ccccc3O)cc2)cc1	28µM*	-15%[46.1 µM]	2.2µM*	-3%	?	?
CCCn1c(=O)c2c(c3ccccc31)OC(C)C(=O)N2 (centres undefined)	-4%	0%[46.1 µM]	7%	-12%	2%	6%
O=S(=O)(NC1CCCC1)c1ccc(S(=O)(=O)N2CCc3ccccc32)cc1	-1%	-16%	-4%	-11%	?	32µM*
CCOC(=O)C1(CC2CC2)CCN(S(=O)(=O)/C=C/c2ccccc2)CC1	/	20%	-17%	0%	-18%	?
Cc1cccc(C)c1[N+](=O)[O-]	-11%	/	/	/	/	?
COc1cccc(CNC(=O)CN(C)S(=O)(=O)c2ccc3[nH]c4c(c3c2)CCCC4)c1	/	/	-4%	?	?	/
CCN(CC)C(=O)Cn1c(=O)n(Cc2ccc(C(=O)NCCc3ccc(OC)c(OC)c3)cc2)c(=O)c2ccccc21	/	/	-7%	-1%	-9%	/
COc1ccc(Nc2nc(C)c(-c3ccccc3)s2)cc1	20µM*	?	5.6µM*	7%	8.9µM*[quencher]	25µM*
CC[C@@]1(O)C(=O)COc2c1cc1n(c2=O)Cc2c-1nc1cccc(C(C)C)c1c2[Si](C)(C)C	?	/	-10%	3%	-1%	?
O=C1N/C(=N/NC(=O)c2cccc3ccccc23)S/C1=C\c1ccccc1OCc1ccccc1	-18%	-19%[46.1 µM]	?	1%	-29%	6%
COc1cc(NC(=O)c2cc(C3CC3)on2)c(OC)cc1Cl	?	-27%[46.1 µM]	-31%	-3%	-25%	?
SMILES	HPGD inh	NPSR antagonist	Tau fibril ThT	Tau fibril FP	Tau fluor cs	ALDH1A1 inh
COC(=O)NC(CC(C)=O)c1cccc(C)c1 (centres undefined)	/	/	-16%[11.5 µM]	-4%[11.6 µM]	-17%[11.6 µM]	2%[13.5 µM]
C[C@H](NC(=O)CNC(=O)[C@@H](NC(=O)[C@H](Cc1ccccc1)NC(=O)CNC(=O)CNC(=O)[C@@H](N)Cc1ccccc1)[C@@H](C)O)C(=O)N[C@@H](CCCN=C(N)N)C(=O)N[C@@H](CCCCN)C(=O)N[C@@H](CO)C(=O)N[C@@H](C)C(=O)N[C@@H](CCCN=C(N)N)C(=O)N[C@H](CN)CCCCN	/	/	10%	2%	-1%	7%
O=C(O)c1ccc(C(=O)O)c(C(=O)O)c1.[NH-][C@@H]1CCCC[C@@H]1[NH-].[Pt]	-7%	/	/	/	/	-8%[13.5 µM]
O=C(CSc1cn(CCNC(=O)c2cccs2)c2ccccc12)NCc1ccccc1	-21%	?	-11%	-3%	-26%	?
COC(=O)c1ccccc1NC(=O)c1sc2nc(C)cc(C)c2c1NC(=O)c1ccccc1Cl	/	/	5%	-11%	-16%	/
COc1ccc(S(=O)(=O)N2CCN(CCC(=O)Nc3ccccc3F)CC2)cc1	-11%	-2%[46.1 µM]	-8%	-1%	-13%	1.1µM*
Cc1ccc(-n2ncc3c(NCc4cccnc4)ncnc32)c(C)c1	?	13%	6%	2%	-4%	?
CCN(CC)S(=O)(=O)c1ccc(S(=O)(=O)N(CC(=O)Nc2ccccc2)Cc2ccco2)cc1	-5%	-14%[46.1 µM]	-6%	-6%	-22%	8.9µM*
COc1ccc(OC)c(NC(=O)C2CCN(C(=O)c3cccs3)CC2)c1	/	-6%	3%	3%	-2%	2%
COc1ccc(/C=C/C(=O)NCCSCc2ccco2)cc1	14µM*	-1%	?	-8%	-6%	?
Cc1cccc(C(=O)N2CCCCCC2)c1	5µM*	1%[46.1 µM]	-7%	0%	-1%	13%
CCN(CC)C(=O)CSc1nnc(COc2ccccc2)n1CC	-4%	-6%[46.1 µM]	-11%	1%	-7%	-9%
CN(C)S(=O)(=O)c1ccc(NC(=O)C2CCCN(C(=O)c3ccc(Cl)cc3)C2)cc1 (centres undefined)	-18%	-10%	2%	5%	-10%	13µM*
O=C(CN1CCCC1)Nc1ccccc1C(=O)c1ccccc1	/	-17%	-10%	-15%	-15%	14%
Cc1ccccc1CNC(=O)c1cnc2sc(N3CCC(C)CC3)nn2c1=O	/	/	-7%	3%	-14%	/
CC(C)[C@]1(Cl)CC[C@@H]2[C@]3(C)CCC[C@@](C)(C(=O)O)[C@H]3C[C@H](Cl)[C@@]2(Cl)[C@H]1Cl	-9%	/	/	/	/	0%[13.5 µM]
